# PNC assembly inh – inhibitors of perinucleolar compartment assembly | PC3M PTB-GFP, PNC prevalence imaging, 16 h; hits give low values | activity change (PNC), negative = inhibition, % at 10 µM | 3.1% of 140,000 active | AID 2417;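 active = readout at or below -70, meaning at least 70% loss of cells showing the perinucleolar compartment, a nuclear body marking cancer cells; inconclusive = readout between -30 and a set limit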;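 note: plate controls were DMSO wells for no effect and camptothecin positive control wells for full effect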
#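 Compounds are pinned in duplicate onto adhered PC3M cells stably expressing GFP-tagged PTB and incubated 16 h at 37 C. Cells are then fixed, nuclei stained with Hoechst, and PNC-positive cells counted.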
# GoLoco inh red – RGS12 GoLoco-Gai1 interaction inhibition; P63096; Gai1:RGS12 GoLoco peptide FP, rhodamine, 10 min; Potency, µM (series often up to 61.6 µM), inactives show at the top dose activity, negative = inhibition, most hits filed as inhibitors; 0.44% of 230,000 active; active = well fitted inhibition curve with a large enough effect, not every such curve was filed as active; inactive = no such curve, though single readings can be large or run the other way; note: potency is the fitted concentration of half-maximal effect; % is set by controls: 0 for no effect and ±100 for the full control effect; nearly all actives have a fitted effect of over 30% in size
# HttQ103 aggreg – inhibitors of mutant huntingtin aggregate formation in PC12 cells. PC12 HttQ103-GFP aggregates, Acumen cytometry, 40 h. Potency, µM (doses to about 46.1 µM), inactives show top-dose activity change, negative = inhibition, most hits filed as inhibitors. 1.1% of 220,000 active. AID 1688; active = well fitted curve in the direction sought with a large enough effect; inconclusive = small, poorly fitted or top-dose-only effect, or another doubt; inactive = no such curve, though single readings can be large; an effect the other way counts as inactive or inconclusive; note: potency is the fitted concentration of half-maximal effect; % is set by controls: 0 for no effect and ±100 for the full control effect; nearly all actives have a fitted effect of over 60% in size
#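 Inducible Q103 Huntingtin exon 1–GFP PC12 line, 1500 cells/well in phenol red free DMEM with 5% equine and 5% calf serum. Tebufenozide 100 nM induced expression; compounds titrated; aggregates quantified by cytometry.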
# HTT ATP protect – cytoprotection in Huntington HTT-Q103 PC12 cell model; PC12 HTT-Q103 induced, cytoprotection, ATP luminescence, 40 h; Potency, µM (top dose mostly 56.4 µM), for inactives: cytoprotection (ATP increase), actives largely listed as activators; 0.14% of 230,000 active; active = well fitted curve in the direction sought with a large enough effect; inconclusive = small, poorly fitted or top-dose-only effect, or another doubt; inactive = no such curve, though single readings can be large; an effect the other way counts as inactive or inconclusive; note: potency is the fitted concentration of half-maximal effect; % of control where 0% means no effect; nearly all actives have a fitted effect of over 45% in size
#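 PC12 cells with ecdysone-inducible HTT exon 1 Q103-GFP, induced with 100 nM tebufenozide and co-treated with library compounds in a dose series (1536-well, 1500 cells/well). Cytoprotection read as ATP content by ATPlite luminescence.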
# HPGD inh – inhibitors of human 15-hydroxyprostaglandin dehydrogenase (HPGD); P15428; purified HPGD, NADH fluorescence kinetic, PGE2 substrate; Potency, µM, without a hit: at the top dose activity change, negative = inhibition, actives largely listed as inhibitors; 4.3% of 150,000 active; AID 894; note: potency is the fitted concentration of half-maximal effect; % is set by controls: 0 for no effect and ±100 for the full control effect
# Target sequence (P15428 whole entry, looked up): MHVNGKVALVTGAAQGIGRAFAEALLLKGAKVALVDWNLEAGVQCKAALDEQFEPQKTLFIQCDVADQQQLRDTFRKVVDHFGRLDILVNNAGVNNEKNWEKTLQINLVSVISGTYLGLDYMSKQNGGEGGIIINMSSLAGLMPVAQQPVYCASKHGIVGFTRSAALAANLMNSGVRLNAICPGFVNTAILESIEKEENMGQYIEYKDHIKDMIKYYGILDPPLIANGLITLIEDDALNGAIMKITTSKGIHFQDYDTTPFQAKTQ
#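 20 nM HPGD preincubated 15 min at room temperature with compound in 50 mM Tris-HCl pH 8, 0.01% Tween 20. Started with 1 mM NAD+ and 30 uM prostaglandin E2; NADH fluorescence (360/450 nm) read 5 times over 30-s intervals, last minus first.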
# ALDH1A1 block – inhibitors of human aldehyde dehydrogenase 1A1; P00352; Purified ALDH1A1, NADH fluorescence, propionaldehyde substrate; Potency, µM (series often up to 75.3 µM), for inactives: top-dose activity, negative = inhibition, actives largely listed as inhibitors; 7.3% of 220,000 active; AID 1030;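 note: potency is the fitted concentration of half-maximal effect; plate controls were no enzyme wells and a reference inhibitor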
# Target sequence (P00352 whole entry, looked up): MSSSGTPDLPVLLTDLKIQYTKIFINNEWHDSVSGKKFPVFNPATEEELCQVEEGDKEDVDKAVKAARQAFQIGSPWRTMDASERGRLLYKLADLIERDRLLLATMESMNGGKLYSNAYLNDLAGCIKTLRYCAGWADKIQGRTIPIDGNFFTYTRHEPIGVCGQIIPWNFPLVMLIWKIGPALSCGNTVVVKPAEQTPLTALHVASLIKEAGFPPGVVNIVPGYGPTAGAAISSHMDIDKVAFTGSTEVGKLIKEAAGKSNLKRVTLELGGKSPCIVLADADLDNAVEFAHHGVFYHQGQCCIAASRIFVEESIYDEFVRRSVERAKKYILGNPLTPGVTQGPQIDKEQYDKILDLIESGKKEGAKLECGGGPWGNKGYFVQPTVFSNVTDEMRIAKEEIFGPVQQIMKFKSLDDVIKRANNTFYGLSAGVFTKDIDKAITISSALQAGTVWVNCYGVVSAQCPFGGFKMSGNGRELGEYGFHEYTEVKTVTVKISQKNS
# An asterisk follows results filed as active; ? = inconclusive; . = no result given; [ ] = remark or other dose. Rows were chosen to be rich in hits. Some 11% of all compounds tested hit in one or more screens of this group. Unless noted, calls come from the whole dose curve; as a rule, active = well fitted inhibition curve with a large enough effect (not every such curve was filed as active); inconclusive = small, poorly fitted or top-dose-only effect, or another doubt; inactive = no such curve, though single readings can be large or run the other way.
SMILES,PNC assembly inh,GoLoco inh red,HttQ103 aggreg,HTT ATP protect,HPGD inh,ALDH1A1 block
NC(=O)c1ccc(-n2nnnc2SCc2ccccc2)cc1,2,-2%,19%,2%,-17%,5%
CC(=O)c1cccc(NC(=O)NC2CC3CCCC(C2)N3CC(C)C)c1 (stereo not drawn),-100*,-6%,7%,14%[10 µM],-10%,-7%
C=CCN1CCCC1CNC(=O)c1cc(S(N)(=O)=O)cc(OC)c1OC (stereo not drawn),.,.,7%,?,.,.
O=C(CSC1=NCCS1)Nc1ccccc1F,?,-5%,3%,6%,28µM*,8.9µM*
Cc1ccc(-c2noc(C3CCCN(S(=O)(=O)c4ccc5ccccc5c4)C3)n2)o1 (stereo not drawn),-12,-6%,5%[9.22 µM],17%,20µM*,24µM*
CCn1c(=O)cc(SCC(=O)NCCCN2CCN(c3ccccc3F)CC2)c2ccccc21,-13,.,-15%,-17%,.,5%
Cc1ccc(-c2cn(-c3ccccc3)c(SCC(=O)NC3CCS(=O)(=O)C3)n2)cc1C (stereo not drawn),-83*,5%,17%,.,-11%,14µM*
CCCC(c1nnnn1Cc1ccc(F)cc1)N1CCN(CC)CC1 (stereo not drawn),.,-2%,?,-64%[10 µM],.,22µM*
COc1ccc(CCNC(=O)C2CCN(S(=O)(=O)c3cc(OC)ccc3OC)CC2)cc1,-83*,8%,9%,-12%[0.074 µM],-3%,?
Cc1ccc2c(CN3CCN(C(=O)c4ccco4)CC3)cc(=O)oc2c1C,.,4%,7%,-16%,.,25µM*
CCCCC1(CCCC)NC(=S)N(Nc2ccc(C)cc2)C1=O,-90*,6%,-12%,-11%,-10%,-3%
COc1ccc(C(=O)CN2CCN(S(=O)(=O)c3cccc([N+](=O)[O-])c3)CC2)cc1OC,?,-6%,-10%,299%[10 µM],?,20µM*
COc1ccc(NC(=O)CC2C(=O)N(c3ccc(Cl)cc3)C(=S)N2CCc2ccccn2)cc1 (stereo not drawn),3,11%,?,6%[10 µM],-19%,16µM*
CC(=O)OCC(=O)Nc1ccc(Cl)cc1Cl,11,-1%,-10%,3%[10 µM],20µM*,1%
O=C1CC(=O)C(n2cncn2)C(c2ccc(Cl)cc2)C1 (stereo not drawn),31,-12%,-5%,30%[10 µM],3%,7%
O=C(Nc1ccccc1C(=O)NCc1cccnc1)c1cccc([N+](=O)[O-])c1,.,9%,9%,5%,.,?
O=C(c1cccc(F)c1)N1CCC[C@@]2(CCN(Cc3ccncc3)C2)C1,.,6%,.,6%,?,?
COc1ccccc1NC(=O)CSc1nnnn1-c1ccc(C)cc1,?,-14%,-1%,36%[10 µM],-4%,6%
NNC(=O)c1sc2nc(N3CCOCC3)c3c(c2c1N)CCCC3,.,12%,4%[9.22 µM],13%[10 µM],.,.
CCOC(=O)C1=C(C)Nc2nnnn2C1c1ccccc1Cl (stereo not drawn),-17,4%,-31%,3%[10 µM],-11%,0.71µM*
CNC(=O)c1nnsc1S(=O)c1ccc(Cl)cc1 (stereo not drawn),.,-28%,14µM*,-142%,.,22µM*
O=c1cc(-c2ccc(O)cc2)oc2ccccc12,.,-9%,-14%,-61%,.,-5%
O=C(NCc1ccco1)c1sc2ccccc2c1Cl,8,8%,-7%,11%[10 µM],16µM*,?
CCC(=O)Nc1ccc(Cl)c(NC(=O)C(C)C)c1,?,10%,-19%,8%[10 µM],-5%,20%
O=C(NCCN1CCOCC1)c1cc(-c2ccc(O)cc2)on1,.,.,.,-29%,.,.
SMILES,PNC assembly inh,GoLoco inh red,HttQ103 aggreg,HTT ATP protect,HPGD inh,ALDH1A1 block
Cc1c(Cl)cccc1NC(=O)CSC(N)=O,.,9%,2%[9.22 µM],-25%,.,?
FC(F)(F)Oc1ccc(NC(=S)Nc2ccccc2N2CCOCC2)cc1,.,0%,-8%[9.22 µM],-1%[10 µM],.,?
CCCNC(=O)c1cc(SC)ccc1Cl,33,14%,-3%,16%,-25%,8%
Cc1nn(-c2ccccc2)c2c1C(c1ccc([N+](=O)[O-])cc1)C(C#N)=C(N)O2 (stereo not drawn),.,1%,-18%[9.22 µM],2%[10 µM],.,14µM*
CC(C)C[C@@H](CC(=O)N[C@H](CC(=O)N[C@@H]1CCCC[C@H]1C(=O)N[C@H](CC(=O)N[C@@H](CCC(=O)O)CC(=O)O)CC(C)C)C(C)C)NC(=O)[C@@H]1CCCC[C@H]1N,.,-1%,.,0%[1.9 µM],-3%,?
COc1ccc(NS(=O)(=O)c2cc(NC(=O)c3ccco3)ccc2N2CCCCC2)cc1,29,8.9µM*,4%,20%[0.074 µM],-22%,?
O=C(Nc1ccc(SC(F)F)cc1)C12CCC(CC1)C2,-113*,1%,-18%,-13%[10 µM],-4%,-1%
COc1ccc(/C=C/C(=O)NCCSCc2ccco2)cc1,39,-11%,2%,8%[0.074 µM],14µM*,?
CC(=O)Nc1ccc(C(C#N)c2ccccc2)cc1 (stereo not drawn),.,1%,2%[9.22 µM],7%[10 µM],.,14µM*
COc1cc(C(=O)Oc2ccc3c(OC)c4ccoc4nc3c2OC)cc(OC)c1OC,.,7%,.,-48%,-9%,4%
CC1(C)CC(=O)C2=C(C1)OC(N)=C(C#N)C2c1cccs1 (stereo not drawn),.,8%,-5%[9.22 µM],4%[10 µM],.,22µM*
Cc1ccccc1/C(N)=N/O,2,-5%,3%,-28%[10 µM],-11%,12%
CCOc1ccc(C(=O)Nc2nnc(NC(=S)Nc3ccccc3)s2)cc1,.,11%,25%,.,.,7.1µM*
CC(C)(Cc1c[nH]c2ccccc12)NCC(O)COc1ccccc1C#N (stereo not drawn),.,.,-11%,-55%,.,.
N[C@@H](Cc1c[nH]c2ccc([N+](=O)[O-])cc12)C(=O)O,.,-1%[14.2 µM],.,-6%[10 µM],-5%,7%[13.5 µM]
COc1cccc(-c2nc(-c3ccccc3)[nH]c(=O)c2C#N)c1,?,-20%,?,-18%,16µM*,9%
Cc1cc2oc(=O)cc(CN3CCOCC3)c2cc1C,?,2%,-4%,7%,-1%,1%
CC1(C)CC(=O)c2sc(NC(=O)C3CC3)nc2C1,27,2%,-13%,-11%,-26%,11µM*
COc1ccc(S(=O)(=O)N(C)c2ccc(C(N)=O)cc2)cc1,-2,6%,20%,11%,-7%,-5%
CCCCOc1ccccc1NC(=O)c1scc2c1OCCO2,.,6%,13µM*,-49%,.,-4%
O=C(O)/C(=C\c1ccc(O)cc1)c1cccc2ccccc12,.,2%[14.2 µM],.,-8%[10 µM],1%,7%[13.5 µM]
C/C=C/OC(=O)NC(c1ccccc1)[C@]1(C(C)=O)CCOC1=O (stereo partly drawn),.,.,.,?,.,-17%[13.5 µM]
Cc1noc(C)c1-c1nnc(-c2ccc(C(F)(F)F)cc2)o1,.,3%,-12%[9.22 µM],-10%[10 µM],.,5%

# Screening results from PubChem.
